This is one part of a sample in which hits are shown more often than they occur.
14-3-3 PPI = alters human 14-3-3 gamma binding to Raf peptide; inhibition, % at 40 µM; AID 422; P61981; 0.19% of 160,000 active; FP, 14-3-3gamma / TMR-pS259-Raf peptide binding; in the data active = inhibition above about 30%;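 also: 0% = protein plus tracer without compound and 100% = blank with tracer alone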
Target sequence (P61981 whole entry, looked up): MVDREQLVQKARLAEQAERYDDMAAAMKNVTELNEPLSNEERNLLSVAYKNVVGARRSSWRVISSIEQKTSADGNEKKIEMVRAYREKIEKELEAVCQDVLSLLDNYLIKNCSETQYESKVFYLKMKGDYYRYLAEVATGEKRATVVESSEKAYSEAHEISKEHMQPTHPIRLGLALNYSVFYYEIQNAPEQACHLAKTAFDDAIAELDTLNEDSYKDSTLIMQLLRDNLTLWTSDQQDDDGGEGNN
An asterisk follows results filed as active.

SMILES | 14-3-3 PPI
Cn1c(=O)c(=O)n(C)c2cc(S(=O)(=O)NC3CCCCCC3)ccc21 | -1.8
CCCSc1nnc2c(n1)OC(c1ccccc1Cl)Nc1ccccc1-2 (stereo unspecified) | 33.4*
COc1cc(C2C3=C(CCCC3=O)OC3=C2C(=O)CCC3)cc(Br)c1OCC(=O)O | -5.8
CN1CCc2c(sc(/N=C/c3ccco3)c2C(N)=O)C1 | 47.8*
CCCN1C(=O)c2ccccc2NC1c1ccc(OC)c(COc2ccc(F)cc2)c1 (stereo unspecified) | -1.7
CCN(CC)CC(=O)Nc1ccc2c(c1)Nc1ccccc1CC2 | -14.1
COc1cc(C=Nc2ccc(O)cc2)ccc1OC(=O)CC1SC(=O)NC1=O (stereo unspecified) | 103.3*
COc1ccc(N(CC(=O)NCc2cccc(OC)c2)S(=O)(=O)c2c(C)noc2C)cc1 | -2.3
C=CCOC(=O)C1=C(C)N=C2SCCC(=O)N2C1c1cccc([N+](=O)[O-])c1 (stereo unspecified) | -17.3
CCc1ccc(O)c(N=Cc2cccc(C)c2O)c1 | -20.2
COc1ccc(OCC(=O)Nc2cc(-c3nc4ncccc4o3)ccc2Cl)cc1 | -15.0
Fc1cnc(N2CCOCC2)nc1N1CCc2ccccc21 | -6.6
Cc1ccc(C)c(Nc2ccc([N+](=O)[O-])c3nonc23)c1 | 34.3*
COc1cc(C(c2c[nH]c3ccccc23)c2c[nH]c3ccccc23)cc(OC)c1O | -148.8
CCCCSc1nnc2c(n1)OC(c1cccnc1)Nc1ccc(Br)cc1-2 (stereo unspecified) | -34.3
COC(=O)NCC1(C)CC(NC(=O)OC)CC(C)(C)C1 (stereo unspecified) | -9.3
O=C(Nc1ccccc1C(=O)OC1CCOC1=O)c1ccco1 (stereo unspecified) | 2.0
O=C(Nc1cc(C(=O)Nc2ccc(S(=O)(=O)O)cc2S(=O)(=O)O)cc(C(=O)Nc2ccc(S(=O)(=O)O)cc2S(=O)(=O)O)c1)Nc1cc(C(=O)Nc2ccc(S(=O)(=O)O)cc2S(=O)(=O)O)cc(C(=O)Nc2ccc(S(=O)(=O)O)cc2S(=O)(=O)O)c1 | 31.8*
C=CCc1cccc(C=Nc2cc(Br)ccc2O)c1O | 42.5*
CN(C)c1ccc(C(C2=C(O)CC(C)(C)CC2=O)C2=C(O)CC(C)(C)CC2=O)cc1 | -19.7
Nc1nc2nonc2nc1N1CCCCC1 | -6.7
O=C(O)CCc1nc2ccccc2n(Cc2ccccc2F)c1=O | 1.5
CSc1cccc(Nc2cc(C(=O)NCC3CCCO3)c3ccccc3n2)c1 (stereo unspecified) | 12.6
COc1ccc(S(=O)(=O)N2CCCCC2C(=O)O)cc1OC (stereo unspecified) | 11.8
O=C(NCc1ccccc1Cl)C1(S(=O)(=O)c2ccc(Cl)cc2)CC1 | -12.9
SMILES | 14-3-3 PPI
CCNc1cccc2c1C(=O)N(C)C2=O | -15.5
C=Cn1c2ccccc2n2cc(-c3ccc(C)cc3)nc12 | -0.1
Cc1cc(-c2ccccc2C(=O)O)on1 | -2.5
Cn1c(=O)c(N2CCOCC2)c2c3c(cccc31)C(=O)c1ccccc1-2 | 50.3*
COC(=O)CCCCCNc1ccc(C(=O)OC)cc1N | -11.6
O=C1c2ccc3c4c(ccc(c24)C(=O)N1c1ccccc1)N(c1ccccc1)C3=O | -69.1
COc1ccc(S(=O)(=O)N=C2C=C(Nc3ccc(O)cc3)C(=O)c3ccccc32)cc1 | 13.7
COCCNC(=O)c1ccc2c(c1)nc(C)n2-c1ccccc1OC | -128.7
Nc1c(C(=O)NCCc2ccccc2)sc2nc(-c3ccccc3)cc(C(F)(F)F)c12 | -2.3
COc1ccccc1-c1c(C(F)(F)F)oc2cc(OCc3ccccc3)ccc2c1=O | 1.4
CCn1c(SCc2ccc(Br)cc2)nnc1-c1ccncc1 | -2.5
CC(=O)N1CCC2(CC1)CC(=O)c1cc(OCC(=O)NCc3ccccn3)ccc1O2 | 102.6*
CCC1=NNc2cccc3c(OC)ccc1c23 | 141.8*
COC(=O)C1C(=O)C2=C(CC1C)NC(C)=C(C(=O)OC(C)C)C2c1cccc(F)c1 (stereo unspecified) | 8.8
CC1CC(=O)N(c2ccc(N(C)Cc3ccccc3)c([N+](=O)[O-])c2)C1=O (stereo unspecified) | -3.8
C=C(C)c1nc2ccccc2c(=O)o1 | 5.1
Cc1cc([N+](=O)[O-])ccc1NC(=O)c1ccc(Br)o1 | -13.4
N#Cc1c(/N=C/c2ccco2)sc2c1CCCCC2 | -6.6
O=C(Nc1cccc(C(F)(F)F)c1)c1ccc(NC(=O)c2cccc(Br)c2)cc1 | -14.7
COCCn1nnnc1C(c1ccc2ncccc2c1)N1CCN(c2ccccc2F)CC1 (stereo unspecified) | -1.6
Cc1ccc2cc3cc(C(=O)NC4CCCC4)oc3nc2c1 | 12.6
Cc1ccc2cc3cc(C(=O)N4CCN(c5cccc(C)c5C)CC4)oc3nc2c1 | 57.1*
Brc1ccc(Oc2nnnn2-c2ccccc2)cc1 | -3.5
COc1cc(OC)c(C=Nc2cc([N+](=O)[O-])ccc2C)cc1Br | -5.3
O=C(O)C1C2CCC(C2)C1C(=O)N1CCN(c2ccccc2F)CC1 (stereo unspecified) | 43.5*
SMILES | 14-3-3 PPI
Cc1ccc2cc3cc(C(=O)N4CCC(N5CCCCC5)CC4)oc3nc2c1 | -5.8
CC1CC(C)CN(c2cc(NCCCC(=O)O)c3c4c(onc24)-c2ccccc2C3=O)C1 (stereo unspecified) | -12.8
COc1ccc2c(c1)C=CC1(O2)N(C)c2ccccc2C1(C)C (stereo unspecified) | -6.1
O=C(Cn1ccc2ccccc2c1=O)NCCC(=O)N1CCN(Cc2ccc3c(c2)OCO3)CC1 | 3.1
CC(C)(C)c1ccc(-c2csc(NC(=O)c3cc(Cl)ccc3[N+](=O)[O-])n2)cc1 | 4.9
CC(C)Cc1nc(N2CCC(C(N)=O)CC2)c2nnn(Cc3ccccc3)c2n1 | -9.6
COc1ccc2c3c(cccc13)C(=O)c1ccccc1-2 | 32.5*
COc1ccc(OC)c(NC(=O)COc2cc(C)ccc2C(C)C)c1 | 74.2*
O=C(O)C1CCCCN1S(=O)(=O)c1ccc(Cl)cc1 (stereo unspecified) | -12.3
CN1C(=S)SC(N(O)C(=O)Nc2ccccc2)C1(C)C (stereo unspecified) | 42.7*
Cc1ccc(-n2cc(C(=O)NCc3cccnc3)c3ccccc3c2=O)cc1C | 3.8
CCOc1ccc(-c2nc3cc(N=Cc4cc([N+](=O)[O-])ccc4O)ccc3o2)cc1 | -7.0
COc1ccc(CCN(C)C2CC(=O)N(c3ccc(Br)cc3)C2=O)cc1OC (stereo unspecified) | -11.7
CCOc1ccc(C2CC(=O)C3=C(C2)Nc2ccccc2NC3c2ccc(OC)c(OC)c2OC)cc1OC (stereo unspecified) | 2.4
O=C(Nc1ccccc1Cl)c1ccc(F)c(S(=O)(=O)N2CCCc3ccccc32)c1 | 31.3*
CCCSc1nnc2c(n1)OC(c1ccsc1)Nc1ccccc1-2 (stereo unspecified) | 63.8*
COc1ccccc1N=Cc1c(O)c(C(=O)Nc2ccccc2)cc2ccccc12 | 13.1
CCOC(=O)N1CCC(NC(=O)C2CCCN2C(=O)OCc2ccccc2)CC1 (stereo unspecified) | -3.5
O=C(COc1nnnc2ccccc12)N1CCCc2ccccc21 | -7.9
CCSc1nnc2c(n1)OC(c1ccc(C)cc1)Nc1ccccc1-2 (stereo unspecified) | 5.1
COc1ccc(C2CCN(Cc3cccnc3)CC2O)cc1 (stereo unspecified) | -3.8
O=C(COc1ccc2c(c1)C(=O)CC1(CCCCC1)O2)NCc1ccccn1 | -10.1
CCCSc1nnc2c(n1)OC(c1ccncc1)Nc1ccccc1-2 (stereo unspecified) | -8.9
COc1cc(C(=O)Oc2ccc3oc(=O)sc3c2)cc(OC)c1OC | -5.1
O=C(CSc1ccc2c3c(cccc13)C(=O)c1ccccc1-2)Nc1ccccc1 | -95.2
Cc1cc(=O)oc2c(CN(CC(C)C)CC(C)C)c(O)ccc12 | -18.5

Screening results deposited in PubChem BioAssay by Emory University Molecular Libraries Screening Center.
